# HePTP inhibitor: human HePTP phosphatase inhibition; hit rate 0.64% among 110,000; AID 521; recombinant HePTP phosphatase activity, OD absorbance; inhibition, % at 20 µM; in the data active = inhibition above about 50%;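 note: plate controls were vehicle for no effect and reference inhibitor for full effect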
# Mac1 fbg enh: enhancers of human CD11b/CD18 binding to fibrinogen; P05107+P11215; K562 CD11b/CD18 adhesion to fibrinogen, ATPlite luminescence; activation, % at 10 µM; hit rate 0.07% among 93,000; AID 1499;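 active = 10 µM primary screen giving 50% or more activity, confirmed by 40% or more on retest at that dose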
# Target sequence (P05107 whole entry, looked up, other chains not shown): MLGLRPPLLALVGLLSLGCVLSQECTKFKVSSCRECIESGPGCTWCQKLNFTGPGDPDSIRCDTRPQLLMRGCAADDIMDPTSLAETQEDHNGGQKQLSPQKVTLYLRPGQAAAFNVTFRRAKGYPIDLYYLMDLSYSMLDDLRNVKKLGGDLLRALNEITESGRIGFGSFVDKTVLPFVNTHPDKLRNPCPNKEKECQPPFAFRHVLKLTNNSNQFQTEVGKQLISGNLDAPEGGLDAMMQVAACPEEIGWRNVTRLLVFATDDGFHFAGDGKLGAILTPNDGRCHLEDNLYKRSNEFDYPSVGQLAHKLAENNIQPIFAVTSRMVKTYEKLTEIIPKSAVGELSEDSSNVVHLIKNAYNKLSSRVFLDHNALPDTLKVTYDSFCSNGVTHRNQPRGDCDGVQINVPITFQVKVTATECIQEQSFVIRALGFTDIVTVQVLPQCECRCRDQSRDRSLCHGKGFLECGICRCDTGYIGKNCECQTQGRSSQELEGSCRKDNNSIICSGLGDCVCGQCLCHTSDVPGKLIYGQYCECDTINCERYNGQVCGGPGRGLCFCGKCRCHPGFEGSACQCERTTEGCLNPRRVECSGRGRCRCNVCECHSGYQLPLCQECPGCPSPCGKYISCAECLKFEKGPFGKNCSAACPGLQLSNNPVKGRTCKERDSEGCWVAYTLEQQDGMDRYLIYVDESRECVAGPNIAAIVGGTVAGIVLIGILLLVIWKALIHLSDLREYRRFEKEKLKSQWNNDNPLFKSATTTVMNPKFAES
# CD11b adhes inh: blocks human CD11b/CD18 adhesion to fibrinogen. P05107+P11215. K562 CD11b/CD18 adhesion to fibrinogen, ATPlite luminescence; Mn2+ added to activate the integrin. inhibition, % at 10 µM. hit rate 0.54% among 93,000;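 active = primary inhibition of 50% or more at 10 µM, then 40% or more on retest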
# PLAP activator: activates human placental alkaline phosphatase; P05187; purified PLAP enzyme, luminescent substrate read-out; hits give high values; activation fold at 20 µM; hit rate 1.2% among 96,000; AID 696; in the data active = activation fold above about 2
# Numbers without * were called inactive; · = no result given; ! = not confirmed by another sample. Most compounds without a hit are left out; they make up all but 1.5% or so of the library.
SMILES,HePTP inhibitor,Mac1 fbg enh,CD11b adhes inh,PLAP activator
O=C1CC(O)(C(F)(F)F)Oc2c1ccc1ccccc21 (centres undefined),4.4,-6.8,89.6*,1.1
COc1ccc(CCNc2nc(C)nc3c2oc2ccccc23)cc1OC,0.0,-6.5,51.5,2*
CCOc1cc(C(c2c(C)[nH][nH]c2=O)c2c(C)[nH][nH]c2=O)ccc1OS(=O)(=O)c1ccccc1,·,-0.1,-1.9,2.6*
CCOC(=O)c1c(NC(=O)c2ccc(Cl)s2)sc2c1CCC(C)C2 (centres undefined),-5.9,·,·,·
O=[N+]([O-])c1cccc(S(=O)(=O)Nc2ccccc2-c2ccccc2)c1,-9.3,·,·,·
COC(=O)c1ccc(NC(=O)CSc2ccccn2)cc1,·,0.5,3.7,0.8
O=C1C2C(C(=O)N1/N=C/c1cc(Br)cc([N+](=O)[O-])c1O)C1C=CC2C12CC2 (centres undefined),·,-5.1,66.3*,1
c1csc(Cc2nn3c(-c4n[nH]c5c4CCC5)nnc3s2)c1,9.1,31.9,-0.5,2.1*
Cn1c(C(=O)NCCCN2CCOCC2)cc2c(=O)n(C)c3ccccc3c21,10.9,-3.9,-6.0,1.8
Cc1cc(C)nc(NC2=NCC(=O)N2c2cc(Cl)cc(Cl)c2)n1,6.3,-0.1,-24.4,0.9
Fc1ccc(C(c2nnnn2Cc2cccs2)N2CCN(C3CCCCC3)CC2)cc1 (centres undefined),9.4,0.5,-4.7,2.1*
COc1ccc2nc(NCCCNC(=O)c3cc(OC)c(OC)c(OC)c3)c(C#N)cc2c1,8.4,3.7,-5.2,2.4*
O=C(/C=C\c1ccco1)Oc1ccc(/C=N\NC(=O)c2cncc(Br)c2)cc1,57.5*,·,·,·
CCCC1=NN2C(=N)/C(=C/c3ccc(-c4ccc([N+](=O)[O-])cc4C)o3)C(=O)N=C2S1,82.3*,·,·,·
COc1ccc(C2C(C#N)=C(N)Oc3n[nH]c(C)c32)cc1Cn1nnc2ccccc21 (centres undefined),9.8,-1.9,-9.7,2*
C=CCNc1nc2c(c(=O)n(C)c(=O)n2C)n1CCCCCC,0.6,-3.6,67.6*,1.2
O=C(COC(=O)COc1ccccc1[N+](=O)[O-])Nc1ccc(S(=O)(=O)N2CCCCC2)cc1,·,-2.1,50.2*,1.2
c1cncc(CN2CCN(Cc3cccc4ccccc34)CC2)c1,3.5,·,·,·
C=CCSc1nnc(NC(=O)c2nc(SCC)ncc2Cl)s1,·,-2.2,14.4,1
CN1CCN(Cc2c(O)ccc3cc(-c4nc5ccccc5[nH]4)c(=O)oc23)CC1,0.7,·,·,·
Cc1cc(C)c(S(=O)(=O)N(CC(=O)N2CCCC2)C2CCCCC2)c(C)c1,5.6,-4.1,1.4,1.6
O=c1oc2c(CN3CCCCC3)c(O)ccc2cc1-c1nc2ccccc2[nH]1,0.4,0.5,-14.5,2.2*
CCCn1c(SCC(=O)NC(=O)Nc2ccc(C)cc2C)n[nH]c1=O,-4.8,3.6,32.2,1.2
COC(C(=O)Nc1ccc(S(=O)(=O)N2CCCCC2)cc1)c1ccccc1 (centres undefined),·,-2.2,-38.6,2*
CC(C)OCCCNc1ncnc2c1[nH]c1ccccc12,7.5,-9.3,83.7*,0.9
SMILES,HePTP inhibitor,Mac1 fbg enh,CD11b adhes inh,PLAP activator
FC(F)(F)c1cnc(Oc2ccccc2-c2nnco2)c(Cl)c1,·,-4.5,5.3,2.3*
CCCN(CCC)S(=O)(=O)c1ccc(C(=O)Nc2nnc(-c3cc(OC)cc(OC)c3)o2)cc1,12.5,20.4,-12.5,2*
O=C(NCC(c1cccs1)N1CCOCC1)c1ccccc1NS(=O)(=O)c1cccc([N+](=O)[O-])c1 (centres undefined),·,-5.3,70.9,·
CCOc1ccc2nc(NCCNC(=O)Nc3ccccc3)c(C#N)cc2c1,11.6,1.9,-11.6,1.5
O=C1NC(Nc2nccs2)(C(F)(F)F)C(=O)N1CCc1ccccc1 (centres undefined),-5.8,-2.9,-2.9,2*
Cn1c(=O)[nH]c(=O)c2c1nc(N1CCN(c3cccc(Cl)c3)CC1)n2CCCc1ccccc1,4.0,6.6,-2.1,0.8
Cn1c(CNc2ccccc2O)nc2ccccc21,3.1,-4.1,-4.7,2.4*
COc1ccc(OC)c(C(c2c(C)[nH]n(-c3ccccc3)c2=O)c2c(C)[nH]n(-c3ccccc3)c2=O)c1,103.9*,·,·,·
COc1ccc(OC)c(Nc2nc(-c3sc(C)nc3C)cs2)c1,-4.0,0.9,5.2,2.1*
COc1ccc(CC(=O)O/N=C(\N)c2cccnc2)cc1OC,4.8,·,·,·
O=C(CSc1nnc(Cc2ccccc2)n1-c1ccccc1)NNC(=O)Cc1ccccc1,·,3.3,-3.7,2.5*
O=C(/C=C/c1ccccc1)NNC(=O)c1cccnc1,-12.6,·,·,2*
c1ccc(-c2nc3cc4ccccc4cc3[nH]2)nc1,·,-2.3,56.9,1.7
C#CC(C)(C)NC(=O)/C=C/c1ccccc1Cl,-2.9,·,·,·
Cc1cc(C)nc(SCC(=O)NN=C2CCCCCC2)n1,-19.2,·,·,·
c1ccc(OCCCCn2cnc3ccccc32)cc1,-5.5,-9.2,63.1*,1
CCC(CC)C1C(C#N)=C(N)Oc2n[nH]c(C)c21 (centres undefined),16.0,-0.2,-1.6,2.1*
O=C1C(=Cc2ccc(I)o2)C(=O)c2ccccc21,78.2*,·,·,·
CN1CCN(C(=O)CC23CC4CC(CC(C4)C2)C3)CC1,103.9*!,-6.7,-5.3,1.2
O=C(NNC(=S)NC(=O)c1cccnc1)c1ccccc1,·,·,·,2.1*
COc1ccc([N+](=O)[O-])cc1NC(=O)C1C2CCC(C2=C(C)C)C1C(=O)O (centres undefined),-11.9,·,·,·
O=C(NN=C(/C=C/c1ccccc1)/C=C/c1ccccc1)c1cccnc1,6.6,·,·,·
O=C1CC(O)(C(F)F)Oc2ccc3ccccc3c21 (centres undefined),4.1,-0.3,-4.9,0.8
Cc1ccccc1OCCCCn1cnc2ccccc21,·,-6.8,95.2*,1.2
CSC1=NCCN1C(=O)c1ccc(Br)o1,-10.6,-5.6,50.8*,1.1
SMILES,HePTP inhibitor,Mac1 fbg enh,CD11b adhes inh,PLAP activator
CCCOC(=O)c1ccc(NC(=O)COc2ccc(Cl)cc2C)cc1,-4.7,·,·,·
Cc1ccc(N(CC(=O)Nc2ccccc2C)S(=O)(=O)c2ccc(F)cc2)cc1,-17.1,·,·,·
CC(C)(C)c1cc(C(=S)N2CCOCC2)cc(C(C)(C)C)c1O,-5.0,·,·,·
CCN1CCN(S(=O)(=O)c2cc(OCC(=O)NC3CCCCC3)c(C)cc2Cl)CC1,7.7,-5.3,58.5*,1.5
O=C1/C(=C\c2cc3c(cc2[N+](=O)[O-])OCO3)SC(=S)N1c1ccccc1,-3.0,·,·,·
COc1ccc(C(=O)c2ccc(OC)cc2OC)c(OC)c1,5.0,·,·,·
CCOc1cc(C=O)ccc1OCCN1CCOCC1,-11.8,·,·,·
CCCCCCn1c(C)nc2c(c1=O)c1nc3ccccc3nc1n2/N=C/c1ccco1,·,-2.6,1.1,2*
CCCn1c(SCC(=O)c2cc(C)c(C)cc2C)n[nH]c1=O,·,-1.9,4.7,2.2*
COCCCNC(=S)NNC(=O)c1cccnc1,·,-1.5,-5.8,2.7*
C1=C(CCNc2ncnc3c2[nH]c2ccccc23)CCCC1,·,-8.6,99.7*,·
Cc1ccc(S(=O)(=O)NC(CC(C)C)C(=O)Nc2nccs2)cc1 (centres undefined),·,-2.5,-3.6,2.2*
Cc1ccc2[nH]c3c(N4CCc5ccccc5C4)ncnc3c2c1,·,·,·,1
Cn1c(=O)c2c(nc(CN3CCN(c4ccccc4)CC3)n2Cc2ccccc2Cl)n(C)c1=O,0.7,-1.1,14.2,1.6
Cc1cc(C)c2ccc(NN)nc2c1O,·,-3.9,7.1,2*
Cc1cccc2c(=O)oc(-c3ccc(F)cc3)nc12,4.1,·,·,·
